Reference: PubChem BioAssay (Tox21)
Inconclusive results are not listed. The source made the active and inactive calls. Unless noted, the call rests on the fitted dose curve.

Columns and labels:
[1] = Nuclear factor erythroid 2-related factor 2/antioxidant responsive element (Nrf2/ARE) small molecule agonists: qHTS cell viability counter screen in human keratinocytes (AID 1919968; active means well fitted curve in the direction sought with a large enough effect in the repeat runs; an effect the other way counts as inactive or inconclusive; further: nearly all actives have a fitted effect of over 55% in size)
Method in brief: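 Fluorescence read-out from CellTiter-Fluor after 1 h at 37 C. Wells held HaCaT-derived ARE-luciferase reporter cells (1,500/well) treated 23 h with DMSO-dissolved compounds. Run in the same wells as the luciferase agonist read.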

[2] = target: Gonadotropin-releasing hormone receptor (Homo sapiens) (UniProt P30968); experiment: Human gonadotropin-releasing hormone receptor (GnRHR) small molecule agonists, calcium flux assay in GnRHR-HEK293 cells (AID 1920063); further: nearly all actives have a fitted effect of over 35% in size
Chain of Gonadotropin-releasing hormone receptor (Homo sapiens) (P30968 whole entry, looked up): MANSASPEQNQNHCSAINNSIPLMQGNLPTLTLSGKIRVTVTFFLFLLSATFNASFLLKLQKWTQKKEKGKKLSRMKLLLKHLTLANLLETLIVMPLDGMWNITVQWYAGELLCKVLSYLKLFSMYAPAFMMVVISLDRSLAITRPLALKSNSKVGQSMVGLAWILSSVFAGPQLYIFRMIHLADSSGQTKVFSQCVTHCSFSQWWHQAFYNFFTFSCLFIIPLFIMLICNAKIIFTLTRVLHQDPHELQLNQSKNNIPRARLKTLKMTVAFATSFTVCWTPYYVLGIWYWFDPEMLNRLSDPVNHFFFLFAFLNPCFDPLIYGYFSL
Method in brief: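 Calcium-dye fluorescence, Ex/Em=480/540, recorded every 1 sec over 3 min after compound addition to GnRHR-HEK293 cells. Cells had been seeded 18 hours earlier and dye-loaded for 1 hour at 37 C. Fifteen concentrations, triplicates.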

[3] = target: KiSS-1 receptor (Homo sapiens) (UniProt Q969F8); experiment: Human kisspeptin (KISS1R) small molecule agonists, calcium flux assay in KISS1R-HEK293 cells (AID 1920064; active means well fitted curve in the direction sought with a large enough effect in the repeat runs; an effect the other way counts as inactive or inconclusive)
Chain of KiSS-1 receptor (Homo sapiens) (Q969F8 whole entry, looked up): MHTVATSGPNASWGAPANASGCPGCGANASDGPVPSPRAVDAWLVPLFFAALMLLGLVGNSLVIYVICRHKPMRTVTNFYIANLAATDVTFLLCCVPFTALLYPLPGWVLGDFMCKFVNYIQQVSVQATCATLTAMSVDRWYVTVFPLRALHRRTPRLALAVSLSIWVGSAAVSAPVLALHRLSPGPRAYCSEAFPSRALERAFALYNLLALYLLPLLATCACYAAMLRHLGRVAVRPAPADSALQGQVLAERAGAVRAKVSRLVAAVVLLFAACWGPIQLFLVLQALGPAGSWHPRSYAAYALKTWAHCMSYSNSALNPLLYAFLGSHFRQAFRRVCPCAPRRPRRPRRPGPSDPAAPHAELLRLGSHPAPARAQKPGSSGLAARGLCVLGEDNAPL
Method in brief: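 Calcium flux read-out: kinetic fluorescence at Ex/Em=480/540, 1 s intervals over 3 min, after pin-tool compound addition to dye-loaded KISS1R-HEK293 cells. Fifteen concentrations, triplicates.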

[4] = G protein-coupled receptor (GPCR) small molecule agonists, calcium flux assay: HEK293 wild type cell line counter screen (AID 1920065)
Method in brief: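 Agonist mode; 18 h seeding at 37 C, 1 h dye load at 37 C; compounds pinned from DMSO, ATP as positive control; kinetic fluorescence 480/540 nm, 3 min, 1 s reads; 15 concentrations, triplicate.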

[5] = p53 small molecule agonists, cell-based qHTS assay with human liver microsomes (AID 1963577);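 further: p53 response element beta-lactamase reporter cells with liver microsomes plus NADPH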
Method in brief: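 Steps: plate p53RE-bla cells, incubate 5 h at 37 C; add compound in DMSO; add microsomes (0.5 mg/mL final) and NADPH (0.5 mg/mL final); incubate 16 h at 37 C; add LiveBLAzer, 2 h RT; read fluorescence.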

[6] = p53 small molecule agonists, cell-based qHTS assay with rat liver microsomes (AID 1963578)
Method in brief: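 Metabolic activation is supplied by rat liver microsomes with NADPH (each 0.5 mg/mL final). p53RE-bla cells incubate with compound 16 h at 37 C; reporter activity is measured by LiveBLAzer fluorescence.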

[7] = p53 small molecule agonists, cell-based qHTS assay with human liver microsomes: qHTS cell viability counter screen (AID 1963579); further: nearly all actives have a fitted effect of over 45% in size
Method in brief: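 After the 460/530 nm beta-lactamase read, CellTiter-Glo was added to the same wells and luminescence measured after 30 min at room temperature, giving viability of p53RE-bla cells treated 16 h with compounds plus microsomes and NADPH.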

[8] = p53 small molecule agonists, cell-based qHTS assay with rat liver microsomes: qHTS cell viability counter screen (AID 1963580); further: nearly all actives have a fitted effect of over 45% in size
Method in brief: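 Luminescent ATP readout (CellTiter-Glo, 30 min at room temperature) reports viability of p53RE-bla HCT-116 cells after 16 h at 37 C with test compounds under metabolic activation by rat liver microsomes and NADPH at 0.5 mg/mL final each.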

[9] = p53 small molecule agonists, cell-based qHTS assay: qHTS cell viability counter screen (AID 1963581); further: nearly all actives have a fitted effect of over 45% in size
Method in brief: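 Cytotoxicity read-out: ATP-based luminescence (CellTiter-Glo, 30 min RT) measured in the same wells as the p53 reporter assay, HCT-116 p53RE-bla cells, 16 h compound exposure at 37 C.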

[10] = p53 small molecule agonists, cell-based qHTS assay (AID 1963582; active means well fitted activation curve with a large enough effect in the signal ratio in the repeat runs, not every such curve was filed as active; the % refers to the signal ratio)
Method in brief: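 Fluorescence intensity read-out of a beta-lactamase reporter under a p53 response element. Cells were exposed to DMSO-dissolved compounds for 16 h at 37 C, then developed with FRET substrate for 2 h at RT.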

[11] = target: 5-hydroxytryptamine receptor 2A (Homo sapiens) (UniProt P28223); experiment: 5-hydroxytryptamine receptor 2A (HTR2A) small molecule antagonists, cell-based qHTS assay (AID 1963586); further: nearly all actives have a fitted effect of over 45% in size
Chain of 5-hydroxytryptamine receptor 2A (Homo sapiens) (P28223 whole entry, looked up): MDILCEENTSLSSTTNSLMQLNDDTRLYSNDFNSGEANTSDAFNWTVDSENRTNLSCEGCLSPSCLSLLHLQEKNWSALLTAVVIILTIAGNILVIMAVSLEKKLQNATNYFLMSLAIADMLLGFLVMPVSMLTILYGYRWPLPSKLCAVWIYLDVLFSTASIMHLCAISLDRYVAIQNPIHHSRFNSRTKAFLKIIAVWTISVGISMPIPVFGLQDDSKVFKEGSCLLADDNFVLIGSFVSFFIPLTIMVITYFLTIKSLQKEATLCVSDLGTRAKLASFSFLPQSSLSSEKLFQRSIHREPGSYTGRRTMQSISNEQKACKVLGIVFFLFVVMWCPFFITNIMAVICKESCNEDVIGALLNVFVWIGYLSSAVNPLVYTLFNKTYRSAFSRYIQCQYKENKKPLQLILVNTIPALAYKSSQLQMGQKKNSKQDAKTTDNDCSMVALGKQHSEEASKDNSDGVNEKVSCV
Method in brief: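 CHO cells stably expressing human HTR2A were plated for 18 h at 37 C, then loaded with calcium dye for 1 h. Compounds were preincubated 5 min at room temperature before DOI (4 nM solution) was added. Kinetic fluorescence was read for 3 min.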

[12] = target: 5-hydroxytryptamine receptor 2A (Homo sapiens) (UniProt P28223); experiment: 5-hydroxytryptamine receptor 2A (HTR2A) small molecule agonists, cell-based qHTS assay (AID 1963587); further: nearly all actives have a fitted effect of over 30% in size
Method in brief: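 HTR2A-CHO cells, plated 18 h at 37 C/5% CO2, dye-loaded 1 h at 37 C; compounds in DMSO added by pin tool (agonist mode). Intracellular calcium flux read as kinetic fluorescence on FDSS over 2 min at 1 s intervals.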

[13] = target: Muscarinic acetylcholine receptor M1 (Homo sapiens) (UniProt P11229); experiment: Cholinergic receptor muscarinic 1 (CHRM1) small molecule antagonists, cell-based qHTS assay (AID 1963588); further: nearly all actives have a fitted effect of over 40% in size
Chain of Muscarinic acetylcholine receptor M1 (Homo sapiens) (P11229 whole entry, looked up): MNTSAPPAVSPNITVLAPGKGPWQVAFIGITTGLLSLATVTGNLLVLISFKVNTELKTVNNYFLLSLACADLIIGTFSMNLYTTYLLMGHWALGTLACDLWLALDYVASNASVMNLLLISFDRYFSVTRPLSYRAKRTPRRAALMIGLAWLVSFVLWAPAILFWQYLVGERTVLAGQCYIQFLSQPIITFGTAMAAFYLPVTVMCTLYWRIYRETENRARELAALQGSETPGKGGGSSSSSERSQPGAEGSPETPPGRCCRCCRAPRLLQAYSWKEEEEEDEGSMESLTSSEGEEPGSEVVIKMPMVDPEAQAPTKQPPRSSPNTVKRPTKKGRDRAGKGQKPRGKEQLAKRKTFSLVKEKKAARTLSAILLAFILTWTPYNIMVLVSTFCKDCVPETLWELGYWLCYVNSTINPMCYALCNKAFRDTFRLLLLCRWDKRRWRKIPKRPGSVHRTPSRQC
Method in brief: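 Compounds were tested at 15 concentrations in three independent runs. Dye-loaded CHRM1-CHO cells were exposed 5 min at room temperature before stimulation by acetylcholine added at 50nM. Intracellular calcium was read kinetically on FDSS for 3 min.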

[14] = target: Muscarinic acetylcholine receptor M1 (Homo sapiens) (UniProt P11229); experiment: Cholinergic receptor muscarinic 1 (CHRM1) small molecule agonists, cell-based qHTS assay (AID 1963589); further: nearly all actives have a fitted effect of over 35% in size
Method in brief: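 Calcium flux read-out: kinetic fluorescence at 1 sec intervals after pin-tool compound addition to dye-loaded CHRM1-CHO cells (human M1). Agonist mode; 15 concentrations tested in triplicate independent runs.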

[15] = cAMP Responsive Elements (CRE) small molecule agonists, cell-based qHTS assay (AID 1963590)
Method in brief: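 Beta-lactamase reporter readout: LiveBLAzer B/G FRET substrate, 2 h at room temperature, added after 3 h compound treatment of CRE-bla HEK 293T cells at 37 C/5% CO2.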

[16] = cAMP Responsive Elements (CRE) small molecule antagonists, cell-based qHTS assay (AID 1963591; active means well fitted inhibition curve with a large enough effect in the signal ratio in the repeat runs, not every such curve was filed as active; the % refers to the signal ratio)
Method in brief: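 HEK293T CRE-bla; 18 h preincubation; compound pin-transfer; NKH477 0.25 uM final, 3 h, 37 C; LiveBLAzer FRET substrate 2 h RT.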

[17] = target: Beta-2 adrenergic receptor (Homo sapiens) (UniProt P07550); experiment: Adrenergic beta2 receptor (ADRB2) small molecule antagonists, cell-based qHTS assay (AID 1963592); further: nearly all actives have a fitted effect of over 50% in size; further: potency means the concentration at half of the fitted maximal effect
Chain of Beta-2 adrenergic receptor (Homo sapiens) (P07550 whole entry, looked up): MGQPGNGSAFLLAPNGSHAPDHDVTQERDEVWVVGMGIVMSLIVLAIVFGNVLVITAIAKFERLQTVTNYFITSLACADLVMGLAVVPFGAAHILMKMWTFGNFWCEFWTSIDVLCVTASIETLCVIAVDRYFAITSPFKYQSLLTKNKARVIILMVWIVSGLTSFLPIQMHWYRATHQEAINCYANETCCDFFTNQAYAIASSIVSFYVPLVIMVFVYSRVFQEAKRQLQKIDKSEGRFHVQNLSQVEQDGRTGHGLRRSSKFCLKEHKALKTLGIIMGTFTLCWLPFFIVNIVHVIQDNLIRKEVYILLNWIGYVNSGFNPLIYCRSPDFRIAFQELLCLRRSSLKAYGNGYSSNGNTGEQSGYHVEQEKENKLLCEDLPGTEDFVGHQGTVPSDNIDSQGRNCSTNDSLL
Method in brief: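 Assay format: CHO-ADRB2 cells, 18-20hr seeding at 37C/5% CO2, then compound plus 1nM isoproterenol agonist mix for 0.5hr RT. Homogeneous time-resolved fluorescence cAMP detection after 1hr, expressed as 665/615 nm ratio.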

[18] = target: D(2) dopamine receptor (Homo sapiens) (UniProt P14416); experiment: Dopamine D2 receptor (DRD2) small molecule agonists, cell-based qHTS assay (AID 1963594); further: nearly all actives have a fitted effect of over 35% in size
Chain of D(2) dopamine receptor (Homo sapiens) (P14416 whole entry, looked up): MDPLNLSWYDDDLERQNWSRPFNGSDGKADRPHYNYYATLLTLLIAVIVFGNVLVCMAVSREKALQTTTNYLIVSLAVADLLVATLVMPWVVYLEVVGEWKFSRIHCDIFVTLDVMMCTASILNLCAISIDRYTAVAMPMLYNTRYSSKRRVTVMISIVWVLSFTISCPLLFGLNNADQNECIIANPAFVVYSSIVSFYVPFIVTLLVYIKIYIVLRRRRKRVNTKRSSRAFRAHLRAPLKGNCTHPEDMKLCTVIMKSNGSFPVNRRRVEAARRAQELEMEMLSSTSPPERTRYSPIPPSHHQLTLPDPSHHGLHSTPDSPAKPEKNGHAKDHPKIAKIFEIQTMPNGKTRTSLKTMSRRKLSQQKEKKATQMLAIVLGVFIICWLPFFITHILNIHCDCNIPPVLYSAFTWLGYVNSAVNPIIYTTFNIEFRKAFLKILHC
Method in brief: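 HEK293 cells stably expressing DRD2 were cultured 24 h at 37 C, then given Ro20-1724 (0.1 mM final) and compounds for 10 min at room temperature. NKH477 (200nM) was then added for 30 min. cAMP was read by HTRF.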

[19] = target: D(2) dopamine receptor (Homo sapiens) (UniProt P14416); experiment: Dopamine D2 receptor (DRD2) small molecule antagonists, cell-based qHTS assay (AID 1963595; active means well fitted inhibition curve with a large enough effect in the signal ratio in the repeat runs, with a control signal flat; the % refers to the signal ratio)
Method in brief: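 HTRF cAMP read-out at 665 and 620 nm emission (340 nm excitation). Antagonist mode: compounds were tested against 12 nM quinpirole in DRD2-HEK293 cells, with 200 nM NKH477 raising cAMP and 0.1 mM Ro20-1724 blocking its breakdown.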

[20] = target: Beta-2 adrenergic receptor (Homo sapiens) (UniProt P07550); experiment: Adrenergic beta2 receptor (ADRB2) small molecule agonists, cell-based qHTS assay (AID 1963593);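 further: CHO cells stably overexpressing human ADRB2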
Method in brief: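 CHO cells stably over-expressing ADRB2 were plated overnight at 37C, then dosed with compounds plus a stimulation mix containing 100uM IBMX and 25uM Ro-20-1724 for 0.5hr at room temperature. cAMP was measured by HTRF competition, 1hr.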

Measured: Potency

CC(=O)CCc1ccc(OC(C)=O)cc1
not listed: [20]
inactive: all other assays above

CC(=O)OCC(C)OC(C)=O (stereo unspecified)
not listed: [16] | [20]
inactive: all other assays above

O=C(CN1CCNCC1)NC1CCCCC1
inactive: all assays above

CCCCO
not listed: [20]
inactive: all other assays above

CC1(CO)CN(c2ccccc2)NC1=O (stereo unspecified)
inactive: all assays above

S=c1nccc[nH]1
not listed: [20]
inactive: all other assays above

Cc1ccc([N+](=O)[O-])cc1Cl
not listed: [20]
inactive: all other assays above

CCCCOc1ccc(N)cc1
not listed: [20]
inactive: all other assays above

c1ccc2sc(SN3CCOCC3)nc2c1
inactive: all assays above

CC(C)(C)c1ccc(C(=O)O)cc1
not listed: [19]
inactive: all other assays above

ClC(Cl)(Cl)c1ccc(C(Cl)(Cl)Cl)cc1
not listed: [20]
inactive: all other assays above

c1ccc(-c2ccccn2)nc1
not listed: [18]
inactive: all other assays above

COC(C(=O)O)c1ccccc1 (stereo unspecified)
inactive: all assays above

CCCCCC(CO)CCC (stereo unspecified)
inactive: all assays above

CC(C)C=O
inactive: all assays above

Cc1cccc(OCC(O)CNC(C)(C)C)c1C (stereo unspecified)
active: [17] 7.5 nM
not listed: [18] | [20]
inactive: all other assays above

CCCOCC(C)OCC(C)O (stereo unspecified)
not listed: [18] | [20]
inactive: all other assays above

CCCCOC(=O)CO
inactive: all assays above

C=Cc1ccc(OC(C)=O)cc1
not listed: [18]
inactive: all other assays above

N#CCCCC(C#N)CCC#N (stereo unspecified)
not listed: [18]
inactive: all other assays above

COc1nc(N)nc2c1ncn2[C@@H]1O[C@H](CO)[C@@H](O)[C@@H]1O
not listed: [19]
inactive: all other assays above

NC(=O)CCCCC1CCSS1 (stereo unspecified)
not listed: [20]
inactive: all other assays above

CCOC(=O)CC(O)(CC(=O)OCC)C(=O)OCC
not listed: [18]
inactive: all other assays above

CC1=C(C(=O)O)N2C(=O)[C@@H](NC(=O)[C@H](N)c3ccc(O)cc3)[C@H]2SC1
not listed: [20]
inactive: all other assays above

C[C@]12C(=O)OC(=O)[C@H]1[C@H]1C=C[C@@H]2C1
not listed: [20]
inactive: all other assays above

COC(C)(C)CC(C)=O
not listed: [18]
inactive: all other assays above

O=C1CCCCCCCCCCCCCCO1
not listed: [20]
inactive: all other assays above

Cc1c[nH]c(=O)[nH]c1=O
inactive: all assays above

CCCCCCCCCCCCCCCC(=O)OC/C=C(C)/C=C/C=C(C)/C=C/C1=C(C)CCCC1(C)C
not listed: [20]
inactive: all other assays above
